Screens deposited in PubChem BioAssay by Center for Chemical Genomics, University of Michigan.
Dicer inh = inhibitors of human Dicer processing of pre-microRNA; cat-ELCCA pre-miR-21 Dicer processing, chemiluminescence; stronger effect = higher value; z-score at 25 µM; 6% of 47,000 active; AID 1347074; in the data active = z-score above about 3, passing the limit was not always enough;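 note: higher signal means more uncleaved substrate so more Dicer inhibition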
Each line names hits and unclear results; the compound was inactive in the other large screens. This excerpt belongs to a sample that is enriched for hits.

Nc1ccc(S(=O)(=O)NCc2ccco2)cc1	none
CCOC(=O)C(=CNNC(=O)CCc1ccc(O)cc1)C(=O)OCC	none
COc1ccc(C2/C(=C(\O)c3ccc(C)cc3)C(=O)C(=O)N2CCCN(C)C)cc1 (configuration not stated)	none
CCOC(=O)C1=C(C)NC(=S)N(C(C)=O)C1c1cccs1 (configuration not stated)	none
O=C1Sc2ccc(S(=O)(=O)Nc3ccc(F)cc3)c3cccc1c23	Dicer inh 3.5
CCOc1ccccc1NC(=O)Nc1ccc(OC)nc1	Dicer inh 3.84
C=C(C)c1cccc(C(C)(C)NC(=O)NCc2ccc(Cl)cc2)c1	none
C=CCOc1ccc2[nH]c(C)c(C(=O)OCC)c2c1	none
O=C(CSc1n[nH]c(=O)n1-c1ccccc1)c1ccc(Cl)cc1	none
COc1ccc(OCCCN2CCCCC2)cc1	none
COc1ccc(/C(O)=C2\C(=O)C(=O)N(CCCN3CCOCC3)C2c2ccc(OC)cc2)cc1 (configuration not stated)	none
Fc1cccc(-c2nn3c(Cc4ccccc4)nnc3s2)c1	none
COc1cc2ncnc(NCc3cccc4c3OCO4)c2cc1OC	none
Cc1ccsc1/C=C/c1ccnc(SCc2c(Cl)cccc2Cl)n1	none
O=C1C(=O)N(CCCN2CCOCC2)C(c2ccc(Cl)cc2)/C1=C(\O)c1ccc(F)cc1 (configuration not stated)	none
COc1ccc(Cl)cc1N1C(=O)c2ccncc2C1=O	none
COc1ccc(O)c(C2=NN3C(C2)c2cc(Br)ccc2OC3c2ccncc2)c1 (configuration not stated)	Dicer inh 13
Cc1nc(SCC(=O)O)c([N+](=O)[O-])[nH]1	none
CN1CCc2c(sc3c2C(=O)NC(c2ccc(-c4ccccc4F)o2)N3)C1 (configuration not stated)	none
COc1ccccc1N1CCN(C(=O)C(C)Nc2ccccn2)CC1 (configuration not stated)	none
COc1ccc(C2C(C(=O)c3cc4ccccc4o3)=C(O)C(=O)N2CCN2CCOCC2)cc1OC (configuration not stated)	none
COc1cccc2c1OC(c1ccncc1)N1N=C(c3cc(Cl)ccc3O)CC21 (configuration not stated)	none
Nc1nonc1C(=O)NCCNC(=O)c1cccc(Br)c1	Dicer inh 5.2
CC(=O)C1C(=O)c2c(Cl)c(Cl)c(Cl)c(Cl)c2C1=O	Dicer inh 5.1
COc1ccc(C2Nc3c(C)cc(C)cc3-c3cc(C)nn32)cc1OC (configuration not stated)	none
CC1CN(C(=S)Nc2cccc3ccccc23)CC(C)O1 (configuration not stated)	none
O=C1c2ccccc2C(=O)N1CN(Cc1ccc2c(c1)OCO2)CN1C(=O)c2ccccc2C1=O	none
COCCCN1CN=C(SCc2ccc(Cl)cc2)NC1	none
CCCNC(=O)c1nn2c(c1Br)NC(c1cccs1)CC2C(F)(F)F (configuration not stated)	none
NS(=O)(=O)c1ccc2c(c1)Cc1cc(S(N)(=O)=O)ccc1-2	none
O=C1CCCC2=C1C(c1ccccc1OCc1ccccc1F)C1=C(CCCC1=O)N2	none
CCOC(=O)c1cccc(C(=O)Oc2ccccc2)n1	Dicer inh 6.2
Cn1ncc(-c2nc(-c3ccc(Cl)cc3)cs2)c1N	none
Cc1c(SCC(=O)Nc2ccc(Br)cc2)c(=O)[nH]c2cc3c(cc12)OCO3	none
O=S(=O)(c1ccc(-c2noc(-c3ccccc3)n2)cc1)N1CCOCC1	Dicer inh 3.3
O=C(CSc1nc2ccccc2s1)N1CCc2c([nH]c3ccccc23)C1C(F)(F)F (configuration not stated)	none
O=C(c1nn2c(c1Cl)NC(c1ccccc1)CC2C(F)(F)F)N1CCCCC1 (configuration not stated)	Dicer inh 5.6
CC(C)c1nc2sc3c(NCCCN(C)C)ncnc3c2c2c1COC(C)(C)C2	none
Cc1cc2n(n1)C(c1cccc(O)c1O)Nc1c(C)cccc1-2 (configuration not stated)	none
O=C(c1cccnc1)N(c1ccc2oc(=O)sc2c1)S(=O)(=O)c1cccs1	Dicer inh 6.1
CC1CCc2c(sc3nc[nH]c(=S)c23)C1 (configuration not stated)	none
COc1ccc(C2CC(=O)c3cnc(N4CCN(c5ccccn5)CC4)nc3C2)cc1OC (configuration not stated)	none
CN(C)c1ccc(-c2nc3n(n2)C(c2ccc(Cl)cc2)C2=C(CC(C)(C)CC2=O)N3)cc1 (configuration not stated)	Dicer inh 3.58
CC(C)(C)C(=O)NC(=S)Nc1ccc(C(F)(F)F)cc1	none
CCN1C(=O)C2(/C(=C(/O)c3ccc(C)cc3)C(=O)C(=O)N2CCCN2CCOCC2)c2ccccc21 (configuration not stated)	none
O=C(O)CCC(=O)N1c2ccccc2NC2=C(C(=O)CC(c3ccccc3)C2)C1c1cccc(F)c1 (configuration not stated)	none
Fc1cccc(Cl)c1Cn1nnc(-c2ccccc2C(F)(F)F)n1	Dicer inh 3.1
CC1=C(C(=O)Nc2ccc(Br)cn2)C(c2ccc(C)cc2)C2=C(CC(C)(C)CC2=O)N1 (configuration not stated)	none
COc1ccc(CN2CCN(Cc3cccc(OC)c3OC)CC2)cc1Br	none
C=CCNC(=O)c1cc2ccccc2o1	none
O=C(NC(=O)c1c(Cl)cccc1Cl)Nc1c(F)cc(F)cc1Br	none
CCOC(=O)C(=CNNS(=O)(=O)c1cc(C(F)(F)F)cc(C(F)(F)F)c1)C(=O)OCC	none
CCCN(CCC)C(=O)c1cccc2c1-c1ccccc1C2=O	none
Cc1cc(C)c2cc(C(=O)N(C)c3ccc(F)cc3F)[nH]c2c1	none
CCOC(=O)CSc1nc2cc(Cl)c(Cl)cc2n1CC	none
CCCS(=O)(=O)c1c(S(=O)(=O)CCC)c2ccccn2c1C(=O)c1ccc(C)cc1	none
O=C(Oc1c(Br)cc(C(F)(F)F)cc1[N+](=O)[O-])c1ccccc1Cl	none
C=CCN1C(=O)C2(/C(=C(/O)c3ccc(C)c(F)c3)C(=O)C(=O)N2CCCN(C)C)c2ccccc21 (configuration not stated)	none
CCOc1cc(C)c(S(=O)(=O)n2cc(C)nc2CC)cc1C	none
Nc1cccc2[nH]c(-c3ccccc3)nc12	Dicer inh 3.9
COC(=O)c1cc(OC)c(OC)cc1NC(=O)N1c2ccccc2Sc2ccccc21	none
COc1ccc(CN2CCC(N3CCCCC3)CC2)cc1OC	none
COc1ccc(OCC(=O)N2CCN(C(=O)CCC3CCCC3)CC2)cc1	none
O=C(O)c1coc2c1/C(=N/N1CCCCC1)CCC2	none
CCOC(=O)C1=C(C)NC2=C(C(=O)c3ccccc32)C1c1cccc(OC)c1 (configuration not stated)	none
Cc1ccc(C(=O)Nc2cnc3sc4ccccc4n3c2=O)cc1	none
CCOc1cc(C2Nc3c(C)cc(C)cc3-c3cc(C)nn32)ccc1O (configuration not stated)	none
C#CCOC(=O)c1ccc(S(=O)(=O)N2CCOCC2)cc1	none
Cc1c(C)c(C)c(S(=O)(=O)NN(C)c2ccc(C#N)cc2[N+](=O)[O-])c(C)c1C	none
Nc1nc(Nc2ccccc2)sc1C(=O)c1ccc(F)cc1	none
CCC(OC(=O)c1cn(CC)c2nc(C)ccc2c1=O)C(=O)Nc1sc2c(c1C(N)=O)CCCC2 (configuration not stated)	none
CCCOc1ccc(C2c3c(oc4ccccc4c3=O)C(=O)N2c2nncs2)cc1OCC (configuration not stated)	none
O=C(CCC(=O)OCC(=O)c1cccs1)Nc1cccc2cccnc12	Dicer inh 4.3
O=C(CCc1ccc(O)cc1)NNC(=S)Nc1ccccc1Cl	none
Cc1cc(C)c(N=C2SCC(=O)N2Cc2ccco2)c(C)c1	Dicer inh 4.8
CCCCSC1=C(C#N)C(=O)NC(CCC)S1 (configuration not stated)	Dicer inh 5.44
Cc1nc(NCCN(C)C)c2sc3nc4c(cc3c2n1)COC(C)(C)C4	none
COC(=O)CN(C#N)c1nc(N(C)C)nc(N(C)C)n1	none
COC(=O)c1cnn(-c2c(Cl)cc(Cl)cc2Cl)c1C(OC)OC	none
CCN(CC)CCn1c(NCc2ccccc2Cl)nc2ccccc21	none
